HCMV inh: human cytomegalovirus inhibition. activity change, negative = inhibition, % at 57.5 µM. HFF cells, HCMV-luciferase reporter, 72 h; stronger effect = lower value. 410,000 compounds, 4.5% hits. AID 1259415; in the data active means activity change below about -60%; inconclusive means no clear call, values can overlap the other calls; inactive means above about -39%
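Human foreskin fibroblasts infected with luciferase-reporter HCMV at MOI 1 PFU/cell, compounds at two doses. Luciferase measured 72 h post infection; normalized to buffer-only basal and Salinomycin (10uM) controls.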
FBPA Giardia inh: blocks Giardia fructose-bisphosphate aldolase activity; A8B2U2; purified Giardia FBPA; Potency, µM (doses to about 59.6 µM), without a hit: at the highest dose activity, negative = inhibition, usual class: inhibitors; 290,000 compounds, 0.71% hits; further: potency means the concentration at half of the fitted maximal effect; nearly all actives have a fitted effect of over 55% in size
Target sequence (A8B2U2 whole entry, looked up): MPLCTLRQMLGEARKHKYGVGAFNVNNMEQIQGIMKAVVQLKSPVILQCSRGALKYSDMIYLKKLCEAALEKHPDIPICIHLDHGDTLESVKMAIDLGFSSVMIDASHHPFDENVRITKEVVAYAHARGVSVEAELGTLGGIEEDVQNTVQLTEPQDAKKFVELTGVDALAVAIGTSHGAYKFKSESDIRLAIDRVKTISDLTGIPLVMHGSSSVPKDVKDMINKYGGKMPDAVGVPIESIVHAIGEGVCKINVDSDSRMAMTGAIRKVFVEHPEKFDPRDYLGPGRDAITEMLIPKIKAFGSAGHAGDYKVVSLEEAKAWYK
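Giardia FBPA (40 nM reagent) was preincubated 10 min at RT with compound (up to 57.5 uM final), then substrate plus GAPDH/TPI/NAD/arsenate coupling system with diaphorase/resazurin was added; resorufin fluorescence (525/598 nm) was read after 20 min.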
Lassa entry inh: blocks Lassa virus binding to or entry into cells | 300,000 compounds, 1.2% hits | AID 540256 | Potency, µM (highest dose often 37.9 µM), for inactives: top-dose activity change, negative = inhibition, actives largely listed as inhibitors | Lassa virus pseudotype entry inhibition, cell reporter; calls by dose curve; tested in HEK293 cells; further: potency means the concentration at half of the fitted maximal effect; nearly all actives have a fitted effect of over 50% in size
HCV inh: inhibitors of hepatitis C virus infection; 340,000 compounds, 3.4% hits; Huh7.5.1 HCVcc-Cre infection, luciferase reporter, 44 h; AID 651820; Potency, µM (titrated, usually from 41.8 µM), for the others: at the top dose activity change, negative = inhibition, hits mostly inhibitors; further: potency means the concentration at half of the fitted maximal effect
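1,000 cells/well; 4 h culture; + compound; + HCVcc-Cre (~0.5 moi); 44 h; luciferase substrate, RT 15 min; read 15 sec.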
Marburg entry inh: Marburg virus entry inhibition | Potency, µM (doses to about 37.8 µM), for inactives: at the highest dose activity change, negative = inhibition, hits mostly inhibitors | Marburg virus pseudotyped entry inhibition, cell reporter | 300,000 compounds, 1.8% hits | AID 540276; calls by dose curve; tested in HEK293 cells; further: potency means the concentration at half of the fitted maximal effect
FMDV antiviral: foot and mouth disease virus antiviral activity. FMDV antiviral cell-based qHTS. Potency, µM (series often up to 57.9 µM), for inactives: at the top dose activity change, negative = inhibition, usual class: inhibitors. 410,000 compounds, 1.2% hits. AID 1159524; calls by dose curve; tested in HEK293T cells; further: read-out not given here; potency means the concentration at half of the fitted maximal effect; nearly all actives have a fitted effect of over 45% in size
An asterisk follows results filed as active; ? = inconclusive; nt = not tested or not shown; [ ] = dose if it differs, or a comment. Sampled rows, rich in hits. Any-hit rate of the full collection: about 8.3%. Unless noted, the call rests on the fitted dose curve; in most records, active means well fitted curve in the direction sought with a large enough effect; inconclusive means small, poorly fitted or top-dose-only effect, or another doubt; inactive means no such curve, though single readings can be large; an effect the other way counts as inactive or inconclusive. On the % scale 0 is the no-effect control and ±100 the full control effect.

SMILES	HCMV inh	FBPA Giardia inh	Lassa entry inh	HCV inh	Marburg entry inh	FMDV antiviral
COc1ccc(NC(=O)CN(C)S(=O)(=O)c2cccc3cccnc23)cc1	-66*	-6%	nt	-17%	nt	-13%
CC(NC(=O)C(Cc1ccccc1)N1C(=O)C2C3CCC(C3)C2C1=O)c1ccccc1 (centres undefined)	-61*	0%	?	1%	-1%	19%
COC(=O)c1ccc(/C=C2/SC(=S)N(CCCC(=O)Nc3ccccn3)C2=O)cc1	-85*	3%	-15%	0%	?	-4%
N#Cc1c(NC(=O)CSc2ncc(-c3ccccc3)n2CC2CCCO2)sc2c1CCCC2 (centres undefined)	-62*	-1%	7.3µM*	11µM*	5.2µM*	0%
Cc1ccc(C(=O)NNC(=O)c2cccc(S(=O)(=O)N3CCOCC3)c2)cc1	2	nt	nt	15%	nt	-8%
C=C1CC[C@H](O)C/C1=C/C=C1\CCC[C@]2(C)[C@@H]([C@H](C)CCCC(C)C)CC[C@@H]12	nt	-16%	nt	nt	nt	nt
COc1ccc(CN2CCN(c3ccccc3)CC2)c(C)c1C	-19	?	10µM*	-6%	?	-16%
CCN(CCCc1ccccc1)CCCc1ccccc1	-18	-16%	?	-12%[8.37 µM]	5.8µM*	-11%
CCN(CC)S(=O)(=O)c1ccc2c(c1)N(CC(=O)Nc1c(C)cccc1C)C(=O)C1CCCN21 (centres undefined)	30	nt	0%[46.1 µM]	nt	-27%[46.1 µM]	-8%
Cc1nn(-c2ccccc2)c(OC(=O)c2ccccc2Br)c1S(=O)(=O)c1ccccc1	-6	nt	25%[46.1 µM]	nt	-9%[46.1 µM]	-8%
COc1ccc(-n2c(C)c(C)c3c(N)ncnc32)cc1	-77*	1%	6%[46.1 µM]	5%	-1%[46.1 µM]	17%
Cc1nc(Cl)c(C(=O)NCc2ccccc2)c(C)c1Cl	-70*	2%	-1%	-1%	-5%	-2%
CCCCc1c(-c2ccccc2OC)ncn1CCc1cccc(OC)c1	-25	nt	nt	nt	nt	22µM*
Cc1oc(-c2ccc(Cl)cc2)nc1CS(=O)CC(=O)NCCCN1CCN(Cc2ccccc2)CC1 (centres undefined)	-93*	nt	nt	1.3µM*	nt	-13%
O=C(Nc1ccc(CN2CCOCC2)cc1)c1ccc(Br)cc1	-20	12%	nt	?	nt	-5%
COc1ccc(N(CC(=O)NC2CC3CCC2C3)S(=O)(=O)c2ccc(C)c([N+](=O)[O-])c2)cc1 (centres undefined)	-27	1%	-17%[46.1 µM]	2.8µM*	?	-6%
CCOc1ccc(N(CC(=O)Nc2ccc(C)cc2)S(=O)(=O)c2c(C)noc2C)cc1	-34	-1%	nt	-24%	-5%	0%
COc1ccc(-c2nc(CSCC(=O)N3CCN(c4ccc(F)cc4)CC3)c(C)o2)cc1	-90*	nt	-27%[46.1 µM]	nt	?	13µM*
COc1ccc(N2CCC[C@@H]2/C=C/C(=O)OCc2ccccc2)cc1	7	nt	nt	nt	nt	nt
Ic1ccccc1CNC1C2CCN(CC2)C1C(c1ccccc1)c1ccccc1 (centres undefined)	nt	-2%	6.5µM*	nt	4.6µM*	nt
CC(C)Oc1ccc2c(=O)c3cc(C(=O)O)ccc3oc2c1	nt	15%	nt	nt	nt	30%
c1ccc(-c2ccccc2OCCCN2CCCCC2)cc1	-38	-10%	16µM*	-15%	?	-25%
O=C(NNc1nc(-c2ccc(F)cc2)cs1)c1ccccc1	-99*	-1%	?	?	?	13%
N#Cc1cccc(NC(=O)N2CCCC3(CCN(C(=O)c4cccc(F)c4)CC3)C2)c1	nt	-5%	nt	nt	nt	-10%
CCC(CC)c1nn2c(=O)cc(COc3ccc(NC(=O)c4ccc(Cl)cc4)cc3)nc2s1	6	nt	-13%[46.1 µM]	nt	1%[46.1 µM]	-10%
COc1ccc(/C=C/C(=O)Nc2ccc(S(=O)(=O)N3CCOCC3)cc2)c(OC)c1	?	nt	nt	10µM*	nt	-23%
CC12CCC=CC1C(c1ccc3ccccc3c1C=Cc1ccccc1)N(Cc1ccccc1)C2=O (centres undefined)	nt	0%	nt	nt	nt	nt
O=[N+]([O-])c1cc(S(=O)(=O)NCCN2CCOCC2)ccc1Sc1nnnn1-c1ccccc1	-89*	-20%	-2%	?	16µM*	?
